# About 1,000 (1.4%) of roughly 69,000 compounds showed an effect of 50% or more. The list comes from a sample in which strong results are over-represented; it also holds similar structures and randomly drawn compounds.
# Test system: Leishmania donovani
# Test: Leishmania intramacrophage assay
# Assay type: functional, organism-based
# Parameters: scale not given: in the data most compounds retested in dose-response had high values
structure (smiles),measurement,setting,value
COc1cc(CSc2nnc(N)n2C2CC2)ccc1SC,Percent Effect,"30.3 µM, […]",3.668%
CC(C)(C)c1ncc(C(=O)N2CCC(N3CCSCC3)CC2)c(O)n1,Percent Effect,"30.3 µM, […]",-1.593%
Cc1ccc(CC(=O)NCC(Cc2ccc(F)cc2)C(N)=O)cn1 (stereo not drawn),Percent Effect,"30.3 µM, […]",53.64%
NC(=O)C(CNC(=O)Cc1ccsc1)Cc1ccc(F)cc1 (stereo not drawn),Percent Effect,"30.3 µM, […]",32.76%
NC(=O)C(CNC(=O)Cc1ccc(F)cc1)Cc1ccc(F)cc1 (stereo not drawn),Percent Effect,"30 µM, 30.03 µM",16.98%
CSc1ncnc(NCc2cccs2)c1C#N,Percent Effect,"30.3 µM, […]",10.2%
COCCCN1Cc2cccc(NC(=O)c3ccccc3C)c2C1,Percent Effect,"30.3 µM, […]",-0.887%
O=C(NCc1ccco1)[C@H]1CC[C@@H]2[C@@H](CCN2Cc2nccs2)O1.O=C(O)C(F)(F)F,Percent Effect,"30.3 µM, […]",-4.08%
COCC[C@]1(O)CCN(Cc2nc(C(C)C)cs2)C[C@H]1C,Percent Effect,"30.3 µM, […]",-0.9404%
COCCN(Cc1sccc1C)Cc1nccn1CCOC,Percent Effect,"30.3 µM, […]",16.06%
COCCN(Cc1ccccn1)Cc1sccc1C,Percent Effect,"30.3 µM, […]",0.646%
COCCn1ccnc1CN(Cc1ccccn1)Cc1sccc1C,Percent Effect,"30.3 µM, […]",60.02%
CN(CC(=O)Nc1cnn(-c2ccccc2S(C)(=O)=O)c1)C1CC1,Percent Effect,"30.3 µM, […]",52.47%
CC(C)(C)CC(=O)Nc1cnn(-c2ccccc2S(C)(=O)=O)c1,Percent Effect,"30.3 µM, […]",13.51%
CS(=O)(=O)c1ccccc1-n1cc(NC(=O)CC2C=CCC2)cn1 (stereo not drawn),Percent Effect,"30.3 µM, […]",4.466%
CC(C)c1cc(=O)[nH]c(-c2ccccc2CN2CCCCCC2)n1,Percent Effect,"30.3 µM, […]",1.494%
Cc1c(C)n(Cc2ccccn2)c2nc3c(c(N)c12)CCCC3,Percent Effect,"30 µM, 30.03 µM",-5.276%
CCc1nc2c(c(C)c(C)n2Cc2cccnc2)c(N)c1C,Percent Effect,"30.3 µM, […]",13.69%
CCCc1nc2c(c(C)c(C)n2Cc2cccnc2)c(N)c1CC,Percent Effect,"30.3 µM, […]",64.41%
Cc1c(C)n(Cc2ccncc2)c2nc3c(c(N)c12)CCCC3,Percent Effect,"30.3 µM, […]",9.739%
CCCc1nc2c(c(C)c(C)n2Cc2ccncc2)c(N)c1CC,Percent Effect,"30.3 µM, […]",13.89%
CCCc1nc2c(c(C)c(C)n2Cc2ccccn2)c(N)c1CC,Percent Effect,"30.3 µM, […]",98.46%
O=C(Cc1ccon1)N1CCN(c2ccc(F)cc2Cl)CC1,Percent Effect,"30.3 µM, […]",4.988%
CNC(=O)c1cnn2c(C3CCCN3C)ccnc12 (stereo not drawn),Percent Effect,"30.3 µM, […]",-0.3512%
CCN1CCC2(CCN(c3ncccn3)CC2)C1=O.O=C(O)C(F)(F)F,Percent Effect,"30.3 µM, […]",-8.891%
Cc1cc(C(=O)NCC(C)C)nn1C,Percent Effect,"30.3 µM, […]",3.079%
Cc1ccc(F)c(OC2CCCN(c3cnn(C)c3)C2=O)c1 (stereo not drawn),Percent Effect,"30.3 µM, […]",1.572%
CN(Cc1nccn1C)S(=O)(=O)Cc1cccc(C#N)c1,Percent Effect,"30.3 µM, […]",3.121%
Cc1c[nH]c(C2CCCN(Cc3ccccc3C(=O)O)C2)n1.O=CO (stereo not drawn),Percent Effect,"30.3 µM, […]",-7.994%
CC(=O)N1CCCN(C(=O)NCCNc2cnccn2)CC1,Percent Effect,30 µM,10.17%
CN(C)c1nccc(N2CCO[C@H]3CN(Cc4nccn4C)C[C@H]32)n1.O=C(O)C(F)(F)F,Percent Effect,"30.3 µM, […]",22.89%
Cc1cccc(CN2C[C@@H]3OCCN(c4ccnc(N(C)C)n4)[C@@H]3C2)c1.O=C(O)C(F)(F)F,Percent Effect,"30.3 µM, […]",-2.723%
CCc1ccc(CN2C[C@@H]3OCCN(c4ccnc(N(C)C)n4)[C@@H]3C2)o1.O=C(O)C(F)(F)F,Percent Effect,"30 µM, 30.03 µM",55.16%
CCc1cc(CNC(=O)C2CCCN(C(=O)NCC(C)C)C2)[nH]n1 (stereo not drawn),Percent Effect,"30.3 µM, […]",-11.81%
CCn1nc2c(cc1=O)CN(Cc1coc(-c3ccccc3)n1)CC2,Percent Effect,"30.3 µM, […]",51.53%
Cn1nc2c(cc1=O)CN(Cc1coc(-c3ccccc3)n1)CC2,Percent Effect,"30.3 µM, […]",18.82%
Cc1ccc(-c2nc(CN3CCc4nn(C)c(=O)cc4C3)co2)cc1,Percent Effect,"30 µM, 30.03 µM",21.01%
Nc1cc2c(nn1)CCN(C(=O)CC1CCCCC1)C2,Percent Effect,30 µM,25.14%
CCOC(=O)C1(CCOC)CCCN(Cc2nccn2CC)C1 (stereo not drawn),Percent Effect,"30.3 µM, […]",-5.772%
CCOC(=O)C1(Cc2ccccc2)CCCN(Cc2nccn2CC)C1 (stereo not drawn),Percent Effect,"30.3 µM, […]",51.2%
CCOC(=O)C1(Cc2cccc(OC)c2)CCCN(Cc2ncc[nH]2)C1 (stereo not drawn),Percent Effect,"30.3 µM, […]",-0.9604%
CN(C)C(=O)CNC(=O)c1ccc(Cl)cc1F,Percent Effect,"30 µM, 30.03 µM",-10.55%
Br.O=C(CN(C1=NCCCC1)c1ccccc1)c1ccccc1,Percent Effect,"30 µM, 30.03 µM",-5.499%
Br.Cc1ccc(N(CC(=O)c2ccc(Br)cc2)C2=NCCCCC2)cc1,Percent Effect,"30 µM, 30.03 µM",57.51%
COc1ccc(CN(Cc2c[nH]cn2)CC2CCCO2)c(OC)c1.O=C(O)CC(O)(CC(=O)O)C(=O)O (stereo not drawn),Percent Effect,"30.3 µM, […]",20.29%
Cc1noc(C)c1CN1CCc2ncnc(-c3cccnc3)c2CC1.O=C(O)C(F)(F)F.O=C(O)C(F)(F)F,Percent Effect,"30.3 µM, […]",26.97%
Cc1cc2c(N3CCC(N(C)Cc4cnn(C)c4)CC3)ncnc2s1,Percent Effect,"30.3 µM, […]",31.66%
Cc1cc2c(N3CCC(N(C)CCc4cnn(C)c4)CC3)ncnc2s1,Percent Effect,"30.3 µM, […]",2.228%
Cc1sc2ncnc(N3CCC(N(C)Cc4cnn(C)c4)CC3)c2c1C,Percent Effect,"30.3 µM, […]",50.06%
Cc1oc(C)c(C(=O)Nc2ccccn2)c1C,Percent Effect,"30.3 µM, […]",0.1995%
Cc1cc(N2CCc3c(ncn3C)C2)n2nc(C(F)(F)F)nc2n1,Percent Effect,"30.3 µM, […]",17.99%
COCCn1cncc1CN1CCCC(C)(c2ccccc2)C1 (stereo not drawn),Percent Effect,"30.3 µM, […]",-2.364%
CC1(c2ccccc2)CCCN(Cc2cncn2C2CCCC2)C1 (stereo not drawn),Percent Effect,"30.3 µM, […]",95.34%
CC1(c2ccccc2)CCCN(Cc2cncn2C2CC2)C1 (stereo not drawn),Percent Effect,"30.3 µM, […]",33.62%
Cc1ccc(C2(CN(C)Cc3snnc3C)CCNCC2)nc1,Percent Effect,"30.3 µM, […]",37.33%
Cc1ccc(C2(CN(C)Cc3c(C)nn(C)c3C)CCNCC2)nc1,Percent Effect,"30.3 µM, […]",37.1%
Cc1ccc(C2(CN(C)Cc3sccc3C)CCNCC2)nc1,Percent Effect,"30.3 µM, […]",56.47%
Cc1cccc(-c2noc(CN3CCCC(Cn4cncn4)C3)n2)c1 (stereo not drawn),Percent Effect,"30 µM, 30.03 µM",23.08%
CC(C)c1cncnc1N1CC[C@H](N2CCOCC2)[C@H](CCCO)C1,Percent Effect,"30.3 µM, […]",26.26%
CCCC(=O)Nc1cc2c(cc1OC)NC(=O)CC2c1ccc(CC)o1 (stereo not drawn),Percent Effect,"30.3 µM, […]",77.7%
CCc1ccc(C2CC(=O)Nc3cc(OC)c(NS(C)(=O)=O)cc32)o1 (stereo not drawn),Percent Effect,"30.3 µM, […]",-14.18%
CCc1ccc(C2CC(=O)Nc3cc(NS(C)(=O)=O)ccc32)o1 (stereo not drawn),Percent Effect,"30.3 µM, […]",14.16%
Cc1cc(CN2CCN(Cc3cc(C#N)ccc3F)CC2)no1,Percent Effect,"30.3 µM, […]",28.56%
Cc1ccnc(OC[C@@]23CCO[C@@H]2CCN(c2ncc(F)cn2)C3)n1.O=C(O)C(F)(F)F,Percent Effect,"30.3 µM, […]",22.41%
CC(CN1CCCC1=O)NC(=O)c1cc(Cl)c2c(c1)OCO2 (stereo not drawn),Percent Effect,"30.3 µM, […]",-42.28%
O=C(N[C@@H]1CCNC[C@H]1O)c1ccc(-c2ccc(F)cc2)cc1,Percent Effect,"30.3 µM, […]",72.82%
O=C(N[C@@H]1CCNC[C@H]1O)c1ccc(F)c(F)c1,Percent Effect,"30.3 µM, […]",-28.62%
O=C(N[C@@H]1CCNC[C@H]1O)c1ccc(F)c(Cl)c1,Percent Effect,"30 µM, 30.03 µM",13.21%
Cc1nc(CN2CCOC(Cn3cccn3)C2)nc2ccccc12 (stereo not drawn),Percent Effect,30 µM,18.44%
Cc1nn(C)c2nc(N3CCN(Cc4nccn4C)CC3)sc12,Percent Effect,"30.3 µM, […]",15.9%
Cc1nc(N)sc1C(=O)N1CCC(C(O)Cc2ccccc2)CC1 (stereo not drawn),Percent Effect,"30.3 µM, […]",8.209%
Cc1nn(C)c2nc(N3CCC(C(O)c4ccccn4)CC3)sc12 (stereo not drawn),Percent Effect,"30.3 µM, […]",50.06%
Cc1nn(C)c2nc(N3CCC(C(O)c4nccn4C)CC3)sc12 (stereo not drawn),Percent Effect,"30.3 µM, […]",-0.9674%
Cc1nn(C)c2nc(N3CCC(C(O)Cc4ccccc4)CC3)sc12 (stereo not drawn),Percent Effect,"30.3 µM, […]",58.21%
Cc1ccc(N2CCC(C(O)Cc3ccccc3)CC2)nn1 (stereo not drawn),Percent Effect,"30.3 µM, […]",17.05%
CN(C)C[C@@H]1CN(C(=O)Cc2ccc3ccccc3c2)C[C@@H]1CO,Percent Effect,"30.3 µM, […]",-3.237%
CC(C)N1CC2(CCC1=O)CCN(C(=O)c1cc(F)ccc1Cl)CC2,Percent Effect,"30.3 µM, […]",18%
COc1ccc(CCNC(=O)CN2CCOCS2(=O)=O)cc1,Percent Effect,"30.3 µM, […]",0.9024%
CCc1noc(C2CCCCN2C(=O)c2cccnc2)n1 (stereo not drawn),Percent Effect,"30.3 µM, […]",-10.93%
CCc1noc(C2CCCCN2C(=O)c2ccc3c(c2)OCO3)n1 (stereo not drawn),Percent Effect,"30.3 µM, […]",61.74%
CCc1noc(C2CCCCN2C(=O)c2ccccc2)n1 (stereo not drawn),Percent Effect,"30.3 µM, […]",-11.89%
O=C1C(CS(=O)(=O)Nc2ccc(Br)cc2)=NC(=O)n2cccc21,Percent Effect,"30.3 µM, […]",-27.67%
CCc1noc(CN(CC)C(=O)c2ccc3ncsc3c2)n1,Percent Effect,"30.3 µM, […]",-21.19%
CN(Cc1n[nH]c(=O)n1CCc1ccccc1F)S(C)(=O)=O,Percent Effect,"30.3 µM, […]",22.43%
COc1cccc2c1OCC(C(=O)N1CCN(CCS(C)(=O)=O)CC1)C2 (stereo not drawn),Percent Effect,"30.3 µM, […]",2.664%
Fc1ccc(CN2CCCC3(CCN(Cc4ncc[nH]4)C3)C2)cc1F (stereo not drawn),Percent Effect,"30.3 µM, […]",24.4%
Cc1c[nH]c(CN2CCC3(CCCN(Cc4ccc(F)c(F)c4)C3)C2)n1 (stereo not drawn),Percent Effect,"30.3 µM, […]",53.74%
Cc1ccc(CN2CCC3(CCCN(Cc4ccc(F)c(F)c4)C3)C2)o1 (stereo not drawn),Percent Effect,"30.3 µM, […]",-12.81%
Cc1cc(C)n(C2CCN(S(C)(=O)=O)CC2)n1,Percent Effect,"30.3 µM, […]",-8.348%
O=C(Nc1cc(Cl)ccc1Cl)NC1CCN(C2CCOC2)CC1 (stereo not drawn),Percent Effect,"30.3 µM, […]",-19.47%
O=C(NCCn1ccnc1)N1CCCN(Cc2cccs2)CC1,Percent Effect,30 µM,32.04%
CN(C)C(=O)C1CN(c2ncccn2)CCN1C (stereo not drawn),Percent Effect,"30.3 µM, […]",10.06%
COc1nc2c(cc1C(=O)N1CCCC1c1ccccn1)CCC2 (stereo not drawn),Percent Effect,"30.3 µM, […]",15.04%
CCn1cnnc1C1CCN(C(=O)C(OC)c2ccccc2)CC1 (stereo not drawn),Percent Effect,"30 µM, 30.03 µM",25.64%
Fc1cnc(N2CCOC3(CCN(Cc4cccs4)CC3)C2)nc1.O=C(O)C(F)(F)F.O=C(O)C(F)(F)F,Percent Effect,"30.3 µM, […]",53.49%
CN1CCN(C2COC3(CCN(Cc4ccc(F)cc4)CC3)C2)CC1.O=C(O)C(F)(F)F.O=C(O)C(F)(F)F.O=C(O)C(F)(F)F (stereo not drawn),Percent Effect,"30.3 µM, […]",32.4%
CN1CCN(C2COC3(CCN(Cc4ccsc4)CC3)C2)CC1.O=C(O)C(F)(F)F.O=C(O)C(F)(F)F (stereo not drawn),Percent Effect,"30.3 µM, […]",20.49%
O=C(O)C(F)(F)F.c1cnc(NC2COC3(CCN(Cc4cccs4)CC3)C2)nc1 (stereo not drawn),Percent Effect,"30.3 µM, […]",-71.32%
CCc1ccc(CN2CCC3(CC2)CC(N2CCN(C)CC2)CO3)cc1.O=C(O)C(F)(F)F (stereo not drawn),Percent Effect,"30 µM, 30.03 µM",78.58%
CN1CCN(C2COC3(CCN(Cc4cccs4)CC3)C2)CC1.O=C(O)C(F)(F)F.O=C(O)C(F)(F)F (stereo not drawn),Percent Effect,"30.3 µM, […]",53.18%
Cc1ccc(CN2CCC3(CC2)CC(N2CCN(C)CC2)CO3)s1.O=C(O)C(F)(F)F.O=C(O)C(F)(F)F.O=C(O)C(F)(F)F (stereo not drawn),Percent Effect,"30.3 µM, […]",35.32%
Fc1cnc(N2CCOC3(CCN(Cc4ccsc4)CC3)C2)nc1.O=C(O)C(F)(F)F.O=C(O)C(F)(F)F,Percent Effect,"30 µM, 30.03 µM",16.14%
O=C(O)C(F)(F)F.O=C(c1ccccc1)N1CCOC2(CCN(Cc3cccs3)CC2)C1,Percent Effect,"30.3 µM, […]",5.175%
